U2OS ROS induce: cancer cell ROS induction; U2OS ROS induction, H2DCF-DA fluorescence; ROS induction (% of piperlongumine), % at 10 µM; 46,000 tested, 2% active; AID 624156; in the data active = ROS induction above about 79%, passing the limit was not always enough
Each line names hits and unclear results; the compound was inactive in the other large screens. Many of the other results were omitted from the sample, so hits are more common in it than they were.

C[C@@H]1CN([C@@H](C)CO)C(=O)c2cccc(NC(=O)CCCCCC(=O)Nc3ccccc3N)c2O[C@H]1CN(C)Cc1ccc(Oc2ccccc2)cc1	U2OS ROS induce 133
COc1ccc(CN(C)C[C@@H]2OCCCC[C@@H](C)Oc3ccc(NS(=O)(=O)c4ccc(C)cc4)cc3C(=O)N([C@H](C)CO)C[C@@H]2C)cc1	U2OS ROS induce 127.8
Cn1c(=S)n(CCSc2nc3ccccc3n2-c2ccccc2)c2ccccc21	none
Cc1c(C#N)c2nc3ccccc3n2c(=O)/c1=C/Nn1cnnc1	none
C[C@@H]1CN([C@@H](C)CO)C(=O)Cc2cc(NC(=O)CCC(F)(F)F)ccc2O[C@@H]1CN(C)C(=O)Nc1ccc(C(F)(F)F)cc1	none
c1ccc(-c2ccc3c(n2)CCc2ccccc2-3)cc1	U2OS ROS induce 107
COCCOC(=O)N1C(=O)[C@@]2(c3ccccc31)[C@H](c1ccc(O)cc1)N1[C@H](c3ccccc3)[C@H](c3ccccc3)OC(=O)[C@H]1[C@@H]2C(=O)N1CCc2cc(OC)c(OC)cc2C1	none
COc1ccc(CCNC(=O)CCn2c(SCC#N)nc3ccccc3c2=O)cc1OC	none
CCNC(=S)Nc1sc2c(c1C#N)CCC(C)C2 (centres undefined)	U2OS ROS induce 166.9
Cc1noc(C)c1NC(=O)N(C)C[C@H]1Oc2ccc(NS(=O)(=O)c3cn(C)cn3)cc2C(=O)N([C@H](C)CO)C[C@H]1C	none
CCSC1=C(C#N)C(=O)NC(CO)S1 (centres undefined)	none
C[C@H](CO)N1C[C@H](C)[C@H](CN(C)C(=O)NC2CCCCC2)Oc2c(NC(=O)Nc3cccc4ccccc34)cccc2C1=O	none
C[C@@H]1CN([C@H](C)CO)C(=O)c2cc(NC(=O)Nc3ccccc3)ccc2O[C@@H]1CN(C)S(C)(=O)=O	none
C[C@@H]1CN([C@H](C)CO)C(=O)c2cccc(NC(=O)c3ccc(-c4nccs4)cc3)c2O[C@@H]1CN(C)S(=O)(=O)c1cccs1	none
CCN(C(=O)c1cccc2c1SCCC2=O)c1cc(Cl)ccc1OC	none
Cc1cnc(NC(=O)C2C(=O)c3ccccc3S(=O)(=O)N2C)s1 (centres undefined)	none
COc1cccc(CC(=O)Nn2c(C)nc3ccccc3c2=O)c1	none
COc1ccc(NC(=O)Nc2ccc3c(c2)C(=O)N([C@H](C)CO)C[C@H](C)[C@H](CN(C)C(=O)Nc2ccc(OC)cc2)OCCCC[C@@H](C)O3)cc1	none
C=C1C(=O)O[C@H]2[C@H]1[C@@H](OC(=O)C(C)(O)CCl)C(OC(C)=O)/C(C(=O)OC)=C\CC[C@@]1(C)O[C@H]21 (some centres undefined)	none
Cc1c(-c2nnnn2-c2ccccc2)cnc2ccccc12	none
C[C@@H]1CCCCO[C@@H](CN(C)C(=O)Nc2cccc3ccccc23)[C@@H](C)CN([C@H](C)CO)C(=O)c2cc(NC(=O)Nc3cccc4ccccc34)ccc2O1	none
C[C@@H]1CN([C@H](C)CO)C(=O)Cc2cc(NS(=O)(=O)c3cn(C)cn3)ccc2O[C@@H]1CN(C)Cc1ccc(-c2ccccc2)cc1	none
COc1cccc(NC(N)=O)c1	none
Oc1ccccc1-c1cc(-c2ccccc2O)nc(-c2ccccc2)n1	none
C[C@@H]1CN([C@H](C)CO)C(=O)c2cccc(NC(=O)CCCCCC(=O)Nc3ccccc3N)c2O[C@@H]1CN(C)Cc1ccccc1	none
COc1ccc(N=c2cc(-c3ccc(OC)cc3)oc3ccc(O)cc23)cc1	U2OS ROS induce 193
CNC[C@@H]1Oc2ccc(NC(=O)NC3CCCCC3)cc2C(=O)N([C@H](C)CO)C[C@@H]1C	none
C[C@H]1CN([C@@H](C)CO)C(=O)Cc2cc(NC(=O)Nc3ccc(F)cc3)ccc2O[C@@H]1CN(C)Cc1ccc(C(=O)Nc2ccccc2N)cc1	none
C[C@@H]1CN([C@@H](C)CO)C(=O)c2cccc(NC(=O)c3nc4ccccc4s3)c2O[C@@H]1CN(C)C(=O)Nc1cccc2ccccc12	none
COc1ccc(NC(=O)Nc2cccc3c2O[C@@H](CN(C)Cc2ccc(C(F)(F)F)cc2)[C@@H](C)CN([C@H](C)CO)C3=O)cc1	none
Cc1cc(NS(=O)(=O)c2ccc(NC(=O)C3COc4ccccc4O3)cc2)nc(C)n1 (centres undefined)	none
O=C(CNC(=O)c1ccccc1)Nc1cccc(-c2cnc3ccccc3n2)c1	none
C[C@@H]1CN([C@@H](C)CO)C(=O)Cc2cc(NC(=O)NC3CCCCC3)ccc2O[C@@H]1CN(C)S(C)(=O)=O	none
CCCN(CCC)C(=O)c1c(NC(=O)c2ccco2)sc2c1CCC(C)C2 (centres undefined)	none
COCCOC(=O)N1C(=O)[C@@]2(c3ccccc31)[C@H](c1ccccc1OCCO)N1[C@H](c3ccccc3)[C@H](c3ccccc3)OC(=O)[C@H]1[C@@H]2C(=O)N1CCc2cc(OC)c(OC)cc2C1	U2OS ROS induce 213.6
COc1ccc(-c2nnc(SCC(=O)c3cccc([N+](=O)[O-])c3)n2C)cc1	none
COc1cc2c(cc1OC)CN(C(=O)[C@@H]1[C@H]3C(=O)O[C@H](c4ccccc4)[C@H](c4ccccc4)N3[C@H](c3ccccc3OCCO)[C@@]13C(=O)Nc1ccc(C#CCNC(N)=O)cc13)CC2	none
COc1cc(S(=O)(=O)NCCN2CCOCC2)c(OC)cc1Cl	none
C[C@@H]1CN([C@@H](C)CO)C(=O)Cc2cc(NS(=O)(=O)c3cn(C)cn3)ccc2O[C@@H]1CN(C)Cc1ccncc1	none
C[C@@H]1CN([C@@H](C)CO)C(=O)c2cccc(NC(=O)CCCCCC(=O)Nc3ccccc3N)c2O[C@H]1CN(C)Cc1ccc(Cl)c(Cl)c1	U2OS ROS induce 154
CC1=C(C(=O)Nc2ccccc2Cl)C(c2cc(Br)ccc2OCC(N)=O)NC(=S)N1 (centres undefined)	none
CCCc1c(C#N)c(N)nc(SCCCN2CCN(c3cccc(Cl)c3)CC2)c1C#N	U2OS ROS induce 126
CC1CCCCC1NC(=O)Cn1ncc2c(=O)oc3ccccc3c21 (centres undefined)	none
C[C@H]1CN([C@@H](C)CO)C(=O)Cc2cc(NC(=O)Cc3cn(C)c4ccccc34)ccc2O[C@H]1CN(C)Cc1ccc(Oc2ccccc2)cc1	none
CCCCc1c(C)c(C#N)c2nc3ccccc3n2c1NCCN1CCOCC1	U2OS ROS induce 96
C[C@H](CO)N1C[C@H](C)[C@H](CN(C)Cc2ccc(C(=O)Nc3ccccc3N)cc2)Oc2ccc(NC(=O)Cc3cn(C)c4ccccc34)cc2CC1=O	none
C[C@H]1CN([C@@H](C)CO)C(=O)c2cccc(NC(=O)CCCCCC(=O)Nc3ccccc3N)c2O[C@@H]1CN(C)CC1CC1	U2OS ROS induce 124
C[C@H]1CN([C@@H](C)CO)C(=O)Cc2cc(NC(=O)Cc3cn(C)c4ccccc34)ccc2O[C@@H]1CN(C)Cc1ccc(Oc2ccccc2)cc1	none
C[C@H]1CN([C@@H](C)CO)C(=O)Cc2cc(NS(=O)(=O)c3ccc(Cl)cc3)ccc2O[C@H]1CN(C)S(=O)(=O)c1ccc(Cl)cc1	none
CCSC1=C(C#N)C(=O)NC(C(C)C)S1 (centres undefined)	none
COc1ccc(CN(C)C[C@@H]2OCCCC[C@@H](C)Oc3ccc(NS(=O)(=O)c4ccc(F)cc4)cc3C(=O)N([C@H](C)CO)C[C@@H]2C)cc1	none
C[C@@H]1CN([C@@H](C)CO)C(=O)c2cccc(NC(=O)CCCCCC(=O)Nc3ccccc3N)c2O[C@H]1CN(C)Cc1ccccc1	none
C[C@@H]1CCCCO[C@H](CN(C)Cc2ccc3c(c2)OCO3)[C@@H](C)CN([C@H](C)CO)C(=O)c2cc(NC(=O)NC3CCCCC3)ccc2O1	none

Screening data: PubChem BioAssay, Broad Institute
